Data reported in PubChem BioAssay (EPA / NIEHS).
Calls of active or inactive are those of the source. The calls were made as follows: active = hit-call score of the fitted dose curve at least 0.9, where 1 is the maximum; inactive = score below 0.9.

What was measured:
Settings in all cases: mRNA level, 48 h; actives raise or lower the signal
[1] = read-out: Forkhead box O1 (FOXO1), FOXO1 (gene 2308); assay: LTEA_HepaRG_FOXO1: Life Technologies and Expression Analysis (LTEA) Assay for Forkhead box O1 (FOXO1) using HepaRG (AID 2283456)
Procedure, shortened: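 Readout is FOXO1 transcript level by multiplexed qRT-PCR against three housekeeping genes, curve-fitted in both directions relative to 0.5% DMSO vehicle. Human HepaRG cultures received chemicals for 48 h, up to 100 uM in half-log steps.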

[2] = read-out: growth arrest and DNA damage 45 (GADD45A), GADD45A (gene 1647); assay: LTEA_HepaRG_GADD45A: Life Technologies and Expression Analysis (LTEA) Assay for growth arrest and DNA damage 45 (GADD45A) using HepaRG (AID 2283458)
Procedure, shortened: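 Differentiated HepaRG cells exposed 48 h in serum-free induction medium to 8 concentrations, top 100 uM in half-log steps, 0.5% DMSO. GADD45A mRNA quantified by qRT-PCR, normalized to ACTB, GAPDH and POLR2A; bidirectional fit versus DMSO.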

[3] = read-out: Forkhead box O3 (FOXO3), FOXO3 (gene 2309); assay: LTEA_HepaRG_FOXO3: Life Technologies and Expression Analysis (LTEA) Assay for Forkhead box O3 (FOXO3) using HepaRG (AID 2283459)
Procedure, shortened: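 HepaRG, 48 h post-dose; 8 conc., half-log from 100 uM, 0.5% DMSO, duplicates; serum-free induction medium. Readout: FOXO3 mRNA, TaqMan qRT-PCR, housekeeping-normalized. Bidirectional curve fit vs DMSO baseline.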

[4] = read-out: ABC Transporter (ABCB1), ABCB1 (gene 5243); assay: LTEA_HepaRG_ABCB1: Life Technologies and Expression Analysis (LTEA) Assay for ABC Transporter (ABCB1) using HepaRG (AID 2283460)
Procedure, shortened: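 Expression of ABCB1 was quantified by qRT-PCR against three housekeeping genes after human HepaRG cultures received test chemicals for 48 hours. Concentrations spanned eight half-log steps topping at 100 uM in 0.5% DMSO; gain or loss of signal was fitted relative to vehicle.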

[5] = read-out: growth arrest and DNA damage 45 (GADD45B), GADD45B (gene 4616); assay: LTEA_HepaRG_GADD45B: Life Technologies and Expression Analysis (LTEA) Assay for growth arrest and DNA damage 45 (GADD45B) using HepaRG (AID 2283461)
Procedure, shortened: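 Human HepaRG monolayers receive chemicals for 48 h at eight half-log concentrations, highest 100 uM, in 0.5% DMSO. Expression is measured by TaqMan qRT-PCR and normalized to ACTB, GAPDH and POLR2A.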

[6] = read-out: ABC Transporter (ABCC3), ABCC3 (gene 8714); assay: LTEA_HepaRG_ABCC3: Life Technologies and Expression Analysis (LTEA) Assay for ABC Transporter (ABCC3) using HepaRG (AID 2283462)
Procedure, shortened: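 Transcriptional change of ABCC3 in HepaRG after 48 h treatment, determined by qRT-PCR normalized to endogenous controls. Concentrations spanned eight half-log steps to 100 uM in 0.5% DMSO.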

[7] = read-out: ABC Transporter (ABCC2), ABCC2 (gene 1244); assay: LTEA_HepaRG_ABCC2: Life Technologies and Expression Analysis (LTEA) Assay for ABC Transporter (ABCC2) using HepaRG (AID 2283464)
Procedure, shortened: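 After plating and 48 h culture, HepaRG medium is replaced with serum-free induction medium and chemicals are added (8 concentrations, max 100 uM, 0.5% DMSO) for 48 h. Total RNA then undergoes qRT-PCR for ABCC2 with housekeeping normalization.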

[8] = read-out: Broad substrate specificity ATP-binding cassette transporter ABCG2 (Homo sapiens) (UniProt Q9UNQ0); assay: LTEA_HepaRG_ABCG2: Life Technologies and Expression Analysis (LTEA) Assay for ABC Transporter (ABCG2) using HepaRG (AID 2283465)
Procedure, shortened: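 Read-out is ABCG2 mRNA induction or loss quantified by qRT-PCR after 48 h chemical treatment of human HepaRG cells, normalized to three housekeeping genes. Concentrations reached 100 uM top in half-log steps; fitting was bidirectional against 0.5% DMSO.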

[9] = read-out: ATP-citrate lyase (ACLY), ACLY (gene 47); assay: LTEA_HepaRG_ACLY: Life Technologies and Expression Analysis (LTEA) Assay for ATP-citrate lyase (ACLY) using HepaRG (AID 2283466)
Procedure, shortened: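 HepaRG, 48 h exposure, 8-pt half-log dilutions (top 100 uM), 0.5% DMSO. Readout: ACLY mRNA, TaqMan qRT-PCR, housekeeping-normalized (ACTB/GAPDH/POLR2A). Bidirectional curve fit vs DMSO.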

[10] = read-out: Peroxisomal acyl-coenzyme A oxidase 1 (ACOX1) gene, ACOX1 (gene 51); assay: LTEA_HepaRG_ACOX1: Life Technologies and Expression Analysis (LTEA) Assay for Peroxisomal acyl-coenzyme A oxidase 1 (ACOX1) gene using HepaRG (AID 2283467)
Procedure, shortened: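 Measured by qRT-PCR against three housekeeping genes: ACOX1 transcript change in human HepaRG cells after 48 h dosing. Concentrations ran up to 100 uM in half-log steps. Curves were fitted bidirectionally relative to 0.5% DMSO.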

[11] = read-out: Alkaline Phosphatase, Placental (ALPP) gene, ALPP (gene 250); assay: LTEA_HepaRG_ALPP: Life Technologies and Expression Analysis (LTEA) Assay for Alkaline Phosphatase, Placental (ALPP) gene using HepaRG (AID 2283468)
Procedure, shortened: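 Using human liver HepaRG cells, chemicals are tested in duplicate over 48 h at half-log concentrations topping at 100 uM; phenobarbital 1 mM serves as induction control. ALPP mRNA change by qRT-PCR, bidirectional fit against vehicle.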

[12] = read-out: Bcl-2 (BAD) gene, BAD (gene 572); assay: LTEA_HepaRG_BAD: Life Technologies and Expression Analysis (LTEA) Assay for Bcl-2 (BAD) gene using HepaRG (AID 2283469)
Procedure, shortened: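 BAD transcript change, measured by qRT-PCR against three housekeeping genes and fitted in both directions relative to 0.5% DMSO, after 48 h chemical treatment of human HepaRG liver cells at concentrations up to 100 uM.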

[13] = read-out: Bcl-2 (BAX) gene, BAX (gene 581); assay: LTEA_HepaRG_BAX: Life Technologies and Expression Analysis (LTEA) Assay for Bcl-2 (BAX) gene using HepaRG (AID 2283470)
Procedure, shortened: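 Differentiated HepaRG cells exposed 48 h in serum-free induction medium, eight half-log concentrations from 100 uM, in duplicate, 0.5% DMSO vehicle. BAX mRNA by TaqMan qRT-PCR, normalised to ACTB, GAPDH and POLR2A.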

[14] = read-out: Alpha-fetoprotein (AFP) gene, AFP (gene 174); assay: LTEA_HepaRG_AFP: Life Technologies and Expression Analysis (LTEA) Assay for Alpha-fetoprotein (AFP) gene using HepaRG (AID 2283472)
Procedure, shortened: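 Differentiated human HepaRG cells exposed 48 h in serum-free induction medium, 8-point half-log series from 100 uM in 0.5% DMSO, duplicate. AFP mRNA by qRT-PCR, normalized to ACTB, GAPDH, POLR2A; bidirectional fit vs DMSO.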

[15] = read-out: BCL2L11 (gene 10018); assay: LTEA_HepaRG_BCL2L11: Life Technologies and Expression Analysis (LTEA) Assay for Bcl-2 (BCL2L11) gene using HepaRG (AID 2283473)
Procedure, shortened: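 Human hepatic HepaRG cultures are treated 48 h with test chemicals (maximum 100 uM, 0.5% DMSO vehicle). Expression of BCL2L11 is measured by qRT-PCR against ACTB, GAPDH and POLR2A, with activity in either direction scored relative to vehicle.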

[16] = read-out: Apolipoprotein A-V (APOA5) gene, APOA5 (gene 116519); assay: LTEA_HepaRG_APOA5: Life Technologies and Expression Analysis (LTEA) Assay for Apolipoprotein A-V (APOA5) gene using HepaRG (AID 2283474)
Procedure, shortened: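 Concentration-response of APOA5 expression in HepaRG: eight half-log doses to 100 uM, 48 h, qRT-PCR normalized to ACTB/GAPDH/POLR2A, bidirectional fitting with 0.5% DMSO as baseline.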

[17] = read-out: Apoptosis regulator Bcl-2 (Homo sapiens) (UniProt P10415); assay: LTEA_HepaRG_BCL2: Life Technologies and Expression Analysis (LTEA) Assay for Bcl-2 gene using HepaRG (AID 2283475)
Procedure, shortened: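 Differentiated human HepaRG cells in serum-free induction medium exposed 48 h, in duplicate, to 8-point half-log series from 100 uM in 0.5% DMSO. BCL2 mRNA by qRT-PCR (TaqMan/Fluidigm), normalized to ACTB, GAPDH, POLR2A; bidirectional fit against DMSO.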

Measured: AC50

Sequence of Broad substrate specificity ATP-binding cassette transporter ABCG2 (Homo sapiens) (Q9UNQ0 whole entry, looked up): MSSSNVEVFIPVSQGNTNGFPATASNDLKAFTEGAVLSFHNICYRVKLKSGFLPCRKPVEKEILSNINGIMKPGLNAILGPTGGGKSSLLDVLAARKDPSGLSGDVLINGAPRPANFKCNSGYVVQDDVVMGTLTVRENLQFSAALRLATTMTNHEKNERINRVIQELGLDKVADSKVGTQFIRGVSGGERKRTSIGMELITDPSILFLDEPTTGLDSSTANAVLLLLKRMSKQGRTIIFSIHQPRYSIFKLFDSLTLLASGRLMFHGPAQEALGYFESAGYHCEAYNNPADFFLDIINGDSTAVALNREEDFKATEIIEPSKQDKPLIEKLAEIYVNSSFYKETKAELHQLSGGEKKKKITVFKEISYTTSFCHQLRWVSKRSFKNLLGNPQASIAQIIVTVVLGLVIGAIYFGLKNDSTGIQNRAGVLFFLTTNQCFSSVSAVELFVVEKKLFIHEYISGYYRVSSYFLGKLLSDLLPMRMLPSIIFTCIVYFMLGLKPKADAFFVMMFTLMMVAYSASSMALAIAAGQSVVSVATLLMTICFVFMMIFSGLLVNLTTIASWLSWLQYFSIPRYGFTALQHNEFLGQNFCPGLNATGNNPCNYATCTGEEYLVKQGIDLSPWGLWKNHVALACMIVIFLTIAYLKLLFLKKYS
Sequence of Apoptosis regulator Bcl-2 (Homo sapiens) (P10415 whole entry, looked up): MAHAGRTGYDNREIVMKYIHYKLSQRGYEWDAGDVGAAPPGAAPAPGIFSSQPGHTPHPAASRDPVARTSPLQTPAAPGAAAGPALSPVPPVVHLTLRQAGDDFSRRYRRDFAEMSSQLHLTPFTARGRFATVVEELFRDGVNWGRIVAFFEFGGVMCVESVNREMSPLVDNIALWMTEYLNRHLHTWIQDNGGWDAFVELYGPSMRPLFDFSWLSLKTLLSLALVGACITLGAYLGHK

CCNc1nc(Cl)nc(NC(C)C)n1
active: [4] 21.2 µM
inactive: all other assays above

Fc1ccc(Oc2ccnc3cc(Cl)cc(Cl)c23)cc1
active: [8] 50 µM | [11] 50 µM | [14] 89 µM
inactive: all other assays above

COc1cnc(OC)n2nc(NS(=O)(=O)c3c(OCC(F)F)cccc3C(F)(F)F)nc12
active: [4] 23.3 µM | [14] 50 µM
inactive: all other assays above
